Source: PubChem BioAssay (NCI)
Compounds without any hit were thinned out: in the full panel of roughly 79,000, 15% have a hit. Calls of active or inactive are those of the source. Cut-off read from the data, not from the text of the source: active = growth inhibition above about 70%; inactive = the rest.

How the values were obtained:
[1] = NCI Yeast Anticancer Drug Screen. Data for the mlh1 strain (AID 171);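 note: 0% = growth of vehicle-treated control cultures of the same strain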; details: S. cerevisiae mlh1 strain growth inhibition, active compounds read high
Outline: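 Steps: expose the defined-mutant yeast strain to compound; expose a parallel culture to vehicle; measure growth; express compound effect as inhibition relative to the vehicle culture.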

[2] = NCI Yeast Anticancer Drug Screen. Data for the sgs1 strain (AID 173);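 note: 0% = growth of vehicle-only control cultures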; details: S. cerevisiae sgs1 mutant, active compounds read high
Outline: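 Treat defined-mutant yeast with compound; measure growth; calculate inhibition relative to vehicle-treated cells.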

[3] = NCI Yeast Anticancer Drug Screen. Data for the mlh1 rad18 strain (AID 175); details: S. cerevisiae mlh1 rad18 strain growth inhibition, active compounds read high
Outline: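 Test agents were incubated with a yeast strain of defined genotype (DNA damage repair defect). Inhibition of growth was derived by comparison with vehicle-exposed cultures.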

[4] = NCI Yeast Anticancer Drug Screen. Data for the rad18 strain (AID 177); details: S. cerevisiae rad18 mutant growth inhibition, active compounds read high
Outline: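 A genetically defined yeast mutant impaired in DNA damage repair was treated with test compounds, then its growth was measured against cultures receiving vehicle alone.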

[5] = NCI Yeast Anticancer Drug Screen. Data for the wt1 strain (AID 149);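 note: 0% = growth of vehicle-treated wt1 cultures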; details: S. cerevisiae wt1 strain (SPY 50644) growth inhibition, active compounds read high
Outline: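 Measured: growth of wt1 yeast under compound versus vehicle treatment, reported as inhibition.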

[6] = NCI Yeast Anticancer Drug Screen. Data for the rad50EPP+ strain (AID 151);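 note: 0% = growth of vehicle-treated control cultures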; details: S. cerevisiae rad50 mutant strain, active compounds read high
Outline: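 Exposing the rad50EPP+ strain to each compound, growth was compared with vehicle-only cultures to give inhibition.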

[7] = NCI Yeast Anticancer Drug Screen. Data for the mgt1 strain (AID 153); details: S. cerevisiae mgt1 mutant growth inhibition, active compounds read high
Outline: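 Genetically defined yeast (mgt1) treated with compound; inhibition of growth expressed against vehicle-treated controls.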

[8] = NCI Yeast Anticancer Drug Screen. Data for the rad50 strain (AID 155);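 note: 0% = growth of vehicle-only cultures of the same strain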; details: S. cerevisiae rad50 strain growth inhibition, active compounds read high
Outline: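 Growth of the mutant yeast was measured after compound exposure and referenced to vehicle-treated cultures.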

[9] = NCI Yeast Anticancer Drug Screen. Data for the mec2-1 strain (AID 157); details: S. cerevisiae mec2-1 strain, active compounds read high
Outline: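 Readout is yeast growth inhibition, normalised to vehicle-treated controls, in the mec2-1 strain exposed to compound.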

[10] = NCI Yeast Anticancer Drug Screen. Data for the rad14 strain (AID 159);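 note: 0% = growth of vehicle-treated control cultures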; details: S. cerevisiae rad14 strain growth inhibition, active compounds read high
Outline: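 Here, inhibition of yeast growth was measured after compound exposure, using a strain with a genetic defect in DNA damage repair and vehicle-treated cultures as the reference.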

[11] = NCI Yeast Anticancer Drug Screen. Data for the sgs1 mgt1 strain (AID 161);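 note: 0% = growth of cultures given vehicle only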; details: S. cerevisiae sgs1 mgt1 strain, active compounds read high
Outline: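 Growth of a repair-deficient yeast mutant was monitored after compound treatment and expressed as inhibition relative to vehicle-treated cultures.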

[12] = NCI Yeast Anticancer Drug Screen. Data for the CLN2oe strain (AID 163);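 note: 0% = growth of vehicle-only control cultures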; details: S. cerevisiae CLN2oe strain, active compounds read high
Outline: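 Values reflect how much compound exposure reduced yeast growth, referenced to vehicle-exposed cells. Assay organism is a strain with a defined genetic change affecting cell-cycle control.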

[13] = NCI Yeast Anticancer Drug Screen. Data for the cln2 rad14 strain (AID 165);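 note: 0% = growth equal to vehicle treated cultures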; details: S. cerevisiae cln2 rad14 strain, active compounds read high
Outline: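 Relative to vehicle controls, growth inhibition of compound-treated cln2 rad14 yeast was recorded.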

[14] = NCI Yeast Anticancer Drug Screen. Data for the bub3 strain (AID 167); details: S. cerevisiae bub3 mutant strain, active compounds read high
Outline: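 Whole-cell yeast assay. The mutant strain was incubated with compounds, and growth inhibition was determined by comparison with vehicle-treated cells.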

[15] = NCI Yeast Anticancer Drug Screen. Data for the wt2 strain (AID 169);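 note: 0% = growth of vehicle-treated yeast cultures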; details: S. cerevisiae wt2 strain growth inhibition, active compounds read high
Outline: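 Values express reduction in yeast growth under compound treatment, referenced to vehicle-treated cells.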

[16] = at 5.0 µM (retest, dose inferred, filed as 0.5)
[17] = at 50.0 µM (retest, dose inferred, filed as 5.0)

Measured: growth inhibition

[N-]=[N+]=C1C(Cl)=C(Cl)C(Cl)=C1Cl
active: [1]; at 33.0 µM 99% | [1]; at 100.0 µM 99% | [2]; at 33.0 µM 99% | [2]; at 100.0 µM 99% | [3]; [17] 97% | [3]; at 50.0 µM 99.1% | [4]; at 33.0 µM 98% | [4]; at 100.0 µM 99%
inactive: [1]; at 1.2 µM 6% | [1]; at 3.7 µM -1% | [1]; at 11.0 µM 48% | [2]; at 1.2 µM -1% | [2]; at 3.7 µM 19% | [2]; at 11.0 µM 64% | [3]; [16] 33% | [4]; at 1.2 µM 3% | [4]; at 3.7 µM 13% | [4]; at 11.0 µM 62%

CCCCCCCCCC[Se]C#N
active: [6]; at 33.0 µM 76% | [6]; at 100.0 µM 97% | [7]; at 100.0 µM 95% | [8]; [17] 99% | [8]; at 50.0 µM 99.4% | [8]; at 100.0 µM 97% | [9]; [17] 99% | [9]; at 50.0 µM 99.6% | [9]; at 100.0 µM 77% | [10]; at 100.0 µM 99% | [11]; [17] 99% | [11]; at 50.0 µM 99.3% | [13]; [17] 99% | [13]; at 50.0 µM 97.3% | [14]; [17] 99% | [14]; at 50.0 µM 99.5% | [14]; at 100.0 µM 90% | [15]; at 100.0 µM 79% | [1]; at 100.0 µM 90% | [2]; at 100.0 µM 96% | [3]; [17] 99% | [3]; at 50.0 µM 99.3% | [4]; at 100.0 µM 98%
inactive: [5]; at 1.2 µM -4% | [5]; at 3.7 µM 2% | [5]; at 11.0 µM -3% | [5]; at 33.0 µM 6% | [5]; at 100.0 µM 48% | [6]; at 1.2 µM 4% | [6]; at 3.7 µM 6% | [6]; at 11.0 µM 23% | [7]; at 1.2 µM -2% | [7]; at 3.7 µM 0% | [7]; at 11.0 µM 0% | [7]; at 33.0 µM 16% | [8]; at 1.2 µM 2% | [8]; at 3.7 µM -38% | [8]; [16] 30% | [8]; at 11.0 µM 14% | [8]; at 33.0 µM 52% | [9]; at 1.2 µM 1% | [9]; at 3.7 µM 4% | [9]; [16] 30% | [9]; at 11.0 µM 6% | [9]; at 33.0 µM 19% | [10]; at 1.2 µM -1% | [10]; at 3.7 µM -2% | [10]; at 11.0 µM 4% | [10]; at 33.0 µM 31% | [11]; [16] 46% | [12]; at 1.2 µM -1% | [12]; at 3.7 µM 0% | [12]; at 11.0 µM -4% | [12]; at 33.0 µM -7% | [12]; at 100.0 µM -3% | [13]; [16] 15% | [14]; at 1.2 µM 0% | [14]; at 3.7 µM -2% | [14]; [16] 4% | [14]; at 11.0 µM -2% | [14]; at 33.0 µM 5% | [15]; at 1.2 µM -2% | [15]; at 3.7 µM 7% | [15]; at 11.0 µM -1% | [15]; at 33.0 µM -2% | [1]; at 1.2 µM -1% | [1]; at 3.7 µM 0% | [1]; at 11.0 µM 6% | [1]; at 33.0 µM 26% | [2]; at 1.2 µM -1% | [2]; at 3.7 µM 1% | [2]; at 11.0 µM 13% | [2]; at 33.0 µM 54% | [3]; [16] 51% | [4]; at 1.2 µM 4% | [4]; at 3.7 µM 6% | [4]; at 11.0 µM 18% | [4]; at 33.0 µM 63%

CC12CCC(C1)C(C)(C)C2OC(=O)c1ccccc1N (centres undefined)
active: [14]; [17] 80% | [14]; at 100.0 µM 79% | [3]; [17] 82%
inactive: [5]; at 1.2 µM -1% | [5]; at 3.7 µM -1% | [5]; at 11.0 µM -4% | [5]; at 33.0 µM -13% | [5]; at 100.0 µM 14% | [6]; at 1.2 µM 6% | [6]; at 3.7 µM 5% | [6]; at 11.0 µM 0% | [6]; at 33.0 µM 7% | [6]; at 100.0 µM 1% | [7]; at 1.2 µM -3% | [7]; at 3.7 µM 0% | [7]; at 11.0 µM -5% | [7]; at 33.0 µM -9% | [7]; at 100.0 µM 5% | [8]; at 1.2 µM 9% | [8]; at 3.7 µM 6% | [8]; [16] -6% | [8]; at 11.0 µM 7% | [8]; at 33.0 µM 30% | [8]; [17] 50% | [8]; at 50.0 µM -5.6% | [8]; at 100.0 µM 61% | [9]; at 1.2 µM -1% | [9]; at 3.7 µM -2% | [9]; [16] -26% | [9]; at 11.0 µM -6% | [9]; at 33.0 µM 1% | [9]; [17] -26% | [9]; at 50.0 µM 2.7% | [9]; at 100.0 µM 39% | [10]; at 1.2 µM 7% | [10]; at 3.7 µM 2% | [10]; at 11.0 µM -6% | [10]; at 33.0 µM 4% | [10]; at 100.0 µM 17% | [11]; [16] -5% | [11]; [17] 56% | [11]; at 50.0 µM 10.8% | [12]; at 1.2 µM -1% | [12]; at 3.7 µM -2% | [12]; at 11.0 µM -3% | [12]; at 33.0 µM 14% | [12]; at 100.0 µM 61% | [13]; [16] -2% | [13]; [17] 32% | [13]; at 50.0 µM -8.95% | [14]; at 1.2 µM 0% | [14]; at 3.7 µM 3% | [14]; [16] 12% | [14]; at 11.0 µM 9% | [14]; at 33.0 µM 23% | [14]; at 50.0 µM 18% | [15]; at 1.2 µM -10% | [15]; at 3.7 µM -8% | [15]; at 11.0 µM -21% | [15]; at 33.0 µM -8% | [15]; at 100.0 µM 7% | [1]; at 1.2 µM 2% | [1]; at 3.7 µM -1% | [1]; at 11.0 µM -5% | [1]; at 33.0 µM 11% | [1]; at 100.0 µM 38% | [2]; at 1.2 µM -11% | [2]; at 3.7 µM 0% | [2]; at 11.0 µM -24% | [2]; at 33.0 µM -10% | [2]; at 100.0 µM 36% | [3]; [16] 14% | [3]; at 50.0 µM -2.55% | [4]; at 1.2 µM 3% | [4]; at 3.7 µM 5% | [4]; at 11.0 µM 4% | [4]; at 33.0 µM 9% | [4]; at 100.0 µM 54%
